HT1080-NT tox: kills 2HG-producing HT-1080-NT fibrosarcoma cells; HT-1080-NT fibrosarcoma viability, CellTiter-Glo ATP luminescence, 48 h; Potency, µM (titrated, usually from 46.1 µM), without a hit: top-dose activity, negative = less viability, usual class: cytotoxic; 360,000 compounds, 1.6% hits; AID 686970;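 note: NT is the 2HG producing partner of a matched IDH1 knockdown line; potency is the fitted concentration of half-maximal effect; 0% = DMSO-treated cells and -100% = media-only wells without cells; nearly all actives have a fitted effect of over 55% in size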
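Viability of the 2HG-overproducing fibrosarcoma line after 48 hours of compound exposure at 37 degrees C was determined by luminescence with CellTiter-Glo, and concentration-effect curves were then fitted and categorized.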
IL-1B inflam inh: blocks inflammasome-driven IL-1 beta release. THP-1 LPS/ATP IL-1B secretion, AlphaLISA, 16 h; stronger effect = lower value. activity change, % at 57.5 µM. 360,000 compounds, 4.7% hits; in the data active = activity change below about -50%; inconclusive = mostly about -30% to -49%
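THP-1 cells pretreated 1 hr with compounds (up to 57.5 uM final), then stimulated with LPS (250 ng/mL final) plus ATP (1.25 mM final); secreted IL-1B measured by AlphaLISA after 16 hr, decreased signal indicating inhibition.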
DT40 TDP1 CPT: growth inhibition of DT40 Tdp1-/-;hTDP1 cells with camptothecin (screen for TDP1 inhibitors); chicken DT40 Tdp1-/-;hTDP1 cells + 20 nM CPT, ATP luminescence, 48 h; Potency, µM (titrated, usually from 46.2 µM), for inactives: at the highest dose activity change, negative = growth inhibition, usual class: inhibitors; 420,000 compounds, 12% hits; AID 686979; note: potency is the fitted concentration of half-maximal effect; nearly all actives have a fitted effect of over 55% in size
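Cell growth measured by CellTiter-Glo luminescence after a minimum 48 h, 37 C compound exposure with 20 nM CPT in Tdp1-knockout DT40 cells stably expressing hTDP1, seeded 400/well; qHTS titration format.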
HT1080 IDH1KD tx: kills HT-1080 cells with IDH1 knockdown; HT-1080 IDH1 knockdown viability, ATP luminescence, 48 h; Potency, µM (top dose mostly 46.1 µM), for inactives: top-dose activity, negative = toxicity, usual class: cytotoxic; 360,000 compounds, 2% hits;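 note: potency is the fitted concentration of half-maximal effect; 0% = DMSO wells and -100% = cell-free medium wells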
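In this qHTS, HT-1080 cells depleted of IDH1 are exposed for 48 h at 37 °C to compound titrations. Toxicity is scored from CellTiter-Glo luminescence, with DMSO as full viability and medium alone as none.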
DT40 TDP1 no CPT: qHTS for Inhibitors of human tyrosyl-DNA phosphodiesterase 1 (TDP1): qHTS in cells in absence of CPT; DT40 Tdp1-/- hTDP1 cells, no CPT, ATP luminescence, 48 h; AID 686978, 2013; 420,000 compounds, 15% hits; Potency, µM (doses to about 46.2 µM), without a hit: top-dose activity change, negative = growth inhibition, usual class: inhibitors; note: potency is the fitted concentration of half-maximal effect; nearly all actives have a fitted effect of over 55% in size
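Stably hTDP1-transfected Tdp1-null chicken DT40 cells were treated with library compounds minus camptothecin and grown for at least 48 hr at 37 °C, after which cellular ATP was quantified by luminescence.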
* hit, by the source's call; [ ] = dose if it differs, or a comment. Rows were chosen to be rich in hits. Some 19% of all compounds tested hit in one or more screens of this group. Unless noted, calls come from the whole dose curve; as a rule, active = well fitted curve in the direction sought with a large enough effect; inconclusive = small, poorly fitted or top-dose-only effect, or another doubt; inactive = no such curve, though single readings can be large; an effect the other way counts as inactive or inconclusive. Unless noted, % is set by controls: 0 for no effect and ±100 for the full control effect.

`Cc1cccc(N/N=C(\C(N)=O)C2=NC(C)(C)Cc3ccccc32)c1` gave HT1080-NT tox inconclusive, IL-1B inflam inh -14, DT40 TDP1 CPT inconclusive, HT1080 IDH1KD tx inconclusive and DT40 TDP1 no CPT 26µM*.
For CCOC(=O)c1cc2c(=O)n3ccccc3nc2n(CC(C)C)c1=NC(=O)C(C)(C)Oc1ccc(Cl)cc1 the results were DT40 TDP1 CPT -26% and DT40 TDP1 no CPT inconclusive.
`COc1ccc(S(=O)(=O)n2ccnc2C)c(C)c1C` gave HT1080-NT tox 9%, IL-1B inflam inh 0, DT40 TDP1 CPT -8%, HT1080 IDH1KD tx 11% and DT40 TDP1 no CPT 21%.
COC(=O)[C@]1(Cc2ccccc2)N[C@H](CN(C)C(=O)Nc2ccc(OC)cc2)[C@@H]2C(=O)N(C)C(=O)[C@@H]21 was read as HT1080-NT tox -3%, IL-1B inflam inh 5, DT40 TDP1 CPT 9%, HT1080 IDH1KD tx 1% and DT40 TDP1 no CPT 9%.
For COc1ccc(OC)c(NC(=O)CSCc2cnn(-c3ccccc3)c2-n2cccc2)c1 the results were HT1080-NT tox -17%, IL-1B inflam inh -11, DT40 TDP1 CPT inconclusive, HT1080 IDH1KD tx -4% and DT40 TDP1 no CPT 16µM*.
Screening COC(=O)C1=C(C)N(Cc2ccc(C)cc2)C(=O)C1 returned HT1080-NT tox 4%, IL-1B inflam inh 6, DT40 TDP1 CPT -5%, HT1080 IDH1KD tx -4% and DT40 TDP1 no CPT -13%.
For CCC(C)(C)C1CCC2(CC1)NC(=O)N(CC(=O)NC(C)CCc1ccccc1)C2=O (stereo not drawn) the results were HT1080-NT tox -3%, IL-1B inflam inh -5, DT40 TDP1 CPT inconclusive, HT1080 IDH1KD tx -3% and DT40 TDP1 no CPT 12µM*.
For Cc1cc(C)c2sc(N(Cc3cccnc3)C(=O)CCS(=O)(=O)c3ccccc3)nc2c1 the results were DT40 TDP1 CPT 4.1µM* and DT40 TDP1 no CPT 2.9µM*.
Screening c1ccc(C2CNCCc3ccccc32)cc1 (stereo not drawn) returned HT1080-NT tox -18%, IL-1B inflam inh 0, DT40 TDP1 CPT inconclusive, HT1080 IDH1KD tx -3% and DT40 TDP1 no CPT -14%.
`COc1cc(-c2nnc(SCC(=O)Nc3ccc(C(=O)O)cc3)o2)cc(OC)c1OC` gave HT1080-NT tox -2%, IL-1B inflam inh -6, DT40 TDP1 CPT 24%, HT1080 IDH1KD tx 11% and DT40 TDP1 no CPT 5%.
C[C@H](CO)N1C[C@H](C)[C@@H](CN(C)C(=O)Nc2ccc(C(F)(F)F)cc2)Oc2ccc(NC(=O)Nc3ccc4c(c3)OCO4)cc2C1=O was read as HT1080-NT tox -10%, IL-1B inflam inh inconclusive, DT40 TDP1 CPT inconclusive, HT1080 IDH1KD tx -19% and DT40 TDP1 no CPT inconclusive.
For O=C(Cn1cc(S(=O)(=O)Cc2cccc(Cl)c2)c2ccccc21)Nc1ccccc1C(F)(F)F the results were DT40 TDP1 CPT 13µM* and DT40 TDP1 no CPT inconclusive.
Screening Cn1c(=O)oc2cc(S(=O)(=O)NCc3ccncc3)ccc21 returned HT1080-NT tox -3%, IL-1B inflam inh 75, DT40 TDP1 CPT 8.2µM*, HT1080 IDH1KD tx -16% and DT40 TDP1 no CPT 8.2µM*.
CCOc1ccccc1NC(=O)NC1(C(=O)NCc2cccnc2)CCCCC1 was read as HT1080-NT tox 9%, IL-1B inflam inh 12, DT40 TDP1 CPT -2%, HT1080 IDH1KD tx 5% and DT40 TDP1 no CPT 4%.
`Cc1ccc2[nH]c(=O)c(CN(Cc3cccs3)Cc3nnnn3CC3CCCO3)cc2c1` (stereo not drawn) gave HT1080-NT tox inconclusive, IL-1B inflam inh inconclusive, DT40 TDP1 CPT inconclusive, HT1080 IDH1KD tx -5% and DT40 TDP1 no CPT 18µM*.
`COc1ccccc1NC(C)C(=O)N/N=C/c1ccccc1OCc1cccc(Br)c1` (stereo not drawn) gave HT1080-NT tox inconclusive, IL-1B inflam inh -16, DT40 TDP1 CPT inconclusive, HT1080 IDH1KD tx inconclusive and DT40 TDP1 no CPT inconclusive.
CC(C)NC(=O)C1(C)CCN1Cc1ccc(-c2ccccc2)cc1 (stereo not drawn) was read as HT1080-NT tox inconclusive, IL-1B inflam inh -8, DT40 TDP1 CPT 12µM*, HT1080 IDH1KD tx inconclusive and DT40 TDP1 no CPT 8.2µM*.
Screening N#Cc1ccc(OCC(O)CN2CCC(C(O)(c3ccccc3)c3ccccc3)CC2)cc1 (stereo not drawn) returned HT1080-NT tox -8%, IL-1B inflam inh -95*, DT40 TDP1 CPT 21µM*, HT1080 IDH1KD tx inconclusive and DT40 TDP1 no CPT inconclusive.
For Cc1ccccc1Cn1c(=O)n(CCCCC(=O)NCc2ccc3c(c2)OCO3)c(=O)c2ccccc21 the results were DT40 TDP1 CPT 23µM* and DT40 TDP1 no CPT inconclusive.
CCOC(=O)c1cccc(NC(=O)c2cc(C)nc3c2c(C)nn3-c2ccc(C)cc2)c1 was read as DT40 TDP1 CPT inconclusive and DT40 TDP1 no CPT 21µM*.
For COc1ccc(C)cc1-n1nnnc1SCC(=O)Nc1cccnc1Cl the results were HT1080-NT tox -1%, IL-1B inflam inh 0, DT40 TDP1 CPT inconclusive, HT1080 IDH1KD tx 1% and DT40 TDP1 no CPT 21µM*.
Cc1ccc(S(=O)(=O)c2cn(C)c3cc(N4CCN(C)CC4)c(F)cc3c2=O)cc1 was read as HT1080-NT tox -1%, IL-1B inflam inh -97*, DT40 TDP1 CPT inconclusive, HT1080 IDH1KD tx 3% and DT40 TDP1 no CPT inconclusive.
`COc1ccc(-c2csc(NC(=O)Cc3ccccc3)n2)cc1OC` gave HT1080-NT tox 3%, IL-1B inflam inh 2, DT40 TDP1 CPT inconclusive, HT1080 IDH1KD tx 0% and DT40 TDP1 no CPT 1.6µM*.
`CC(C)c1ccc(C(=O)N2CCOCC2c2cc(C(=O)Nc3ccccc3)no2)cc1` (stereo not drawn) gave HT1080-NT tox 8%, IL-1B inflam inh -15, DT40 TDP1 CPT inconclusive, HT1080 IDH1KD tx -4% and DT40 TDP1 no CPT inconclusive.
Cc1ccc(S(=O)(=O)N/N=C/c2cc(Br)ccc2O)cc1 was read as HT1080-NT tox -29%, IL-1B inflam inh 22, DT40 TDP1 CPT inconclusive, HT1080 IDH1KD tx -27% and DT40 TDP1 no CPT -10%.
CCOc1cccc(-c2nnc3n2N=C(c2cc(OC)ccc2OC)CS3)c1 was read as HT1080-NT tox -30%, IL-1B inflam inh -25, DT40 TDP1 CPT inconclusive, HT1080 IDH1KD tx -29% and DT40 TDP1 no CPT 8.2µM*.
Cc1cc(C(=O)CSc2cccc[n+]2[O-])c(C)n1-c1ccc(OC(F)F)cc1 was read as HT1080-NT tox -9%, IL-1B inflam inh 9, DT40 TDP1 CPT 21µM*, HT1080 IDH1KD tx -16% and DT40 TDP1 no CPT inconclusive.
For COc1cc(CCNC(C)=O)c(C(=O)/C=C/c2cccc(OC)c2OC)cc1OC the results were DT40 TDP1 CPT 2%[9.04 µM] and DT40 TDP1 no CPT -16%[9.04 µM].
Screening Cc1cc(C2C(C#N)=C(N)Oc3n[nH]c(C)c32)c(C)s1 (stereo not drawn) returned HT1080-NT tox inconclusive, IL-1B inflam inh inconclusive, DT40 TDP1 CPT 8.2µM*, HT1080 IDH1KD tx -12% and DT40 TDP1 no CPT inconclusive.
Screening Cc1ccc(-c2nc3ccccc3[nH]2)cc1NC(=O)COc1ccccc1[N+](=O)[O-] returned DT40 TDP1 CPT 15µM* and DT40 TDP1 no CPT inconclusive.

Compound activity from PubChem.
